{"source": "PubChem BioAssay (Tox21)", "note": "Results filed as inconclusive are left out. Active and inactive are the calls of the source. The call rests on the fitted dose curve; in most records, active means well fitted activation curve with a large enough effect; inconclusive means small, poorly fitted or top-dose-only effect; inactive means flat fitted curve, though single readings scatter. Positions of bridges follow the written chain, without caps; N, C: chain ends. Residues, ends and D or L forms follow the SMILES beside them. On the % scale 0 is the no-effect control and ±100 the full control effect.", "data": [{"experiment": "qHTS assay to identify small molecule phospholipidosis (PLD) inducers (AID 1259344)", "details": "HepG2 phospholipidosis, LipidTOX Red imaging, 24 h; series mostly up to 38.3 µM; PLD induction: at the top concentration", "in_short": "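Accumulated phospholipid, stained red by LipidTOX during 24 h compound treatment of HepG2 cells at 37 C, is quantified from images as pit number and intensity, normalised per cell using Hoechst-stained nuclei.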", "values": [{"smiles": "NCCCC[C@H](NC(=O)[C@@H]1CCCN1C(=O)[C@@H]1CSSC[C@H](NC(=O)CNC(=O)CNC(=O)CN)C(=O)N[C@@H](Cc2ccc(O)cc2)C(=O)N[C@@H](Cc2ccccc2)C(=O)N[C@@H](CCC(N)=O)C(=O)N[C@@H](CC(N)=O)C(=O)N1)C(=O)NCC(N)=O", "note": "(H-GGGCYFQNCPKG-NH2; disulfide 4-9)", "PLD induction": "-2.87% (inactive)"}, {"smiles": "O=C(Nc1ccc(/C=C/c2ccc(NC(=O)c3cc(S(=O)(=O)O)c4cccnc4c3O)cc2S(=O)(=O)O)c(S(=O)(=O)O)c1)c1cc(S(=O)(=O)O)c2cccnc2c1O", "PLD induction": "-0.0305% [at 7.66 µM] (inactive)"}, {"smiles": "CCCCCCCCCCCCCCCCSCC(COC)COP(=O)([O-])OCC[N+](C)(C)C", "note": "(stereo not given)", "PLD induction": "-2.23% (inactive)"}, {"smiles": "CN1CCN(CCCN2c3ccccc3Sc3ccccc32)CC1", "PLD induction": "-0.859% (inactive)"}, {"smiles": "CCN(CC)c1ccc(N=Nc2ccc(S(=O)(=O)N(C)C)cc2)c(S(=O)(=O)NCC[n+]2ccccc2)c1", "PLD induction": "-7.26% (inactive)"}, {"smiles": "Cc1ccc(/C(=C\\CN2CCCC2)c2cccc(/C=C/C(=O)O)n2)cc1", "PLD induction": "1.02% (inactive)"}, {"smiles": "COc1cc(NCCCC(C)N)c2ncccc2c1", "note": "(stereo not given)", "PLD induction": "-0.332% (inactive)"}, {"smiles": "CC1=C(C(=O)OCCN(Cc2ccccc2)c2ccccc2)C(c2cccc([N+](=O)[O-])c2)C(P2(=O)OCC(C)(C)CO2)=C(C)N1", "note": "(stereo not given)", "PLD induction": "-1.08% [at 7.66 µM] (inactive)"}, {"smiles": "O=C(O)c1cc2ccccc2c(Cc2c(O)c(C(=O)O)cc3ccccc23)c1O", "PLD induction": "-6.08% (inactive)"}, {"smiles": "C=C1/C(=C\\C=C2/CCC[C@]3(C)[C@@H]([C@H](C)OCCC(C)(C)O)CC[C@@H]23)C[C@@H](O)C[C@@H]1O", "PLD induction": "-2.6% (inactive)"}, {"smiles": "C=C1C(=C/C=C2\\CCC[C@]3(C)[C@@H]([C@H](C)/C=C/[C@H](C)C(C)C)CC[C@@H]23)C[C@@H](O)C[C@@H]1O", "PLD induction": "-2.28% (inactive)"}, {"smiles": "O=S(O)CNc1ccc(S(=O)(=O)c2ccc(NCS(=O)O)cc2)cc1", "PLD induction": "-1.49% (inactive)"}, {"smiles": "C#C[C@]1(OC(C)=O)CC[C@H]2[C@@H]3CCC4=CC(=O)CC[C@@H]4[C@H]3CC[C@@]21C", "PLD induction": "1.06% [at 7.66 µM] (inactive)"}, {"smiles": "COc1cc([C@@H]2c3cc4c(cc3C(O[C@@H]3O[C@@H]5CO[C@@H](C)O[C@H]5[C@H](O)[C@H]3O)C3COC(=O)[C@@H]32)OCO4)cc(OC)c1OP(=O)(O)O", "note": "(stereo not given in full)", "PLD induction": "0.0559% [at 1.53 µM] (inactive)"}, {"smiles": "COc1ccc(C(=O)Nc2ccccc2CCC2CCCCN2C)cc1", "note": "(stereo not given)", "PLD induction": "0.592% (inactive)"}, {"smiles": "COc1cc2[nH]c(C)c(CCN3CCN(c4ccccc4)CC3)c2cc1OC", "PLD induction": "13.6% (inactive)"}, {"smiles": "CCCC1([C@H](O)C/C=C/[C@H]2[C@H](O)CC(=O)[C@@H]2CCCCCCC(=O)OC)CCC1", "PLD induction": "0.112% [at 7.66 µM] (inactive)"}, {"smiles": "CN1CC(O)c2cc(N=NC(N)=O)c(O)cc21", "note": "(stereo not given)", "PLD induction": "-1.96% (inactive)"}, {"smiles": "Cc1c(N)nc(C(CC(N)=O)NCC(N)C(N)=O)nc1C(=O)NC(C(=O)NC(C)C(O)C(C)C(=O)NC(C(=O)NCCc1nc(-c2nc(C(=O)NCCCN[C@@H](C)c3ccccc3)cs2)cs1)C(C)O)C(O[C@@H]1O[C@@H](CO)[C@@H](O)[C@H](O)[C@@H]1O[C@H]1O[C@H](CO)[C@@H](O)[C@H](OC(N)=O)[C@@H]1O)c1cnc[nH]1", "note": "(stereo not given in full)", "PLD induction": "1.81% [at 7.66 µM] (inactive)"}, {"smiles": "CC(CN(C)C)CN1c2ccccc2S(=O)(=O)c2ccccc21", "note": "(stereo not given)", "PLD induction": "10% (inactive)"}, {"smiles": "CC1(S(=O)(=O)O)CC(=O)c2ccccc2C1=O", "note": "(stereo not given)", "PLD induction": "-7.04% (inactive)"}, {"smiles": "C[C@H]1C[C@H]2[C@@H]3CCC4=CC(=O)C=C[C@]4(C)[C@@]3(F)[C@@H](O)C[C@]2(C)[C@@]1(O)C(=O)CCl", "PLD induction": "-3.04% (inactive)"}, {"smiles": "CC(=O)OC[C@H]1O[C@@H](O[C@H]2[C@H](O)[C@@H](OC(=O)c3ccccc3C(=O)O)[C@H](O)O[C@@H]2COC(C)=O)[C@H](O)[C@@H](OC(=O)c2ccccc2C(=O)O)[C@@H]1O", "PLD induction": "5.14% [at 0.306 µM] (inactive)"}, {"smiles": "CN1[C@@H]2CCC[C@H]1CC(NC(=O)c1nn(C)c3ccccc13)C2", "note": "(stereo not given in full)", "PLD induction": "0.352% (inactive)"}, {"smiles": "COC(=O)C1=C(C)NC(C)=C(C(=O)O[C@H]2CCN(Cc3ccccc3)C2)[C@H]1c1cccc([N+](=O)[O-])c1", "PLD induction": "2.18% (inactive)"}]}]}
